Molecules are shown by their SMILES. Active and inactive are the calls of the source. Calls come from the whole dose curve; as a rule, active = well fitted curve in the direction sought with a large enough effect in the repeat runs; inconclusive = weak or mixed curves; inactive = flat fitted curve, though single readings scatter.

The results in this text go back to PubChem BioAssay (Tox21).
% is set by controls: 0 for no effect and ±100 for the full control effect.

This test is described as follows: qHTS assay to test for compound auto fluorescence at 590 nm (red) in HEK293 cells (AID 720679). The note with it: red autofluorescence 540/590 nm; series mostly up to 91.3 µM; fluorescence, % of fluorescent control: at the top concentration. From the text: National Center for Advancing Translational Sciences [NCATS]
NIH Chemical Genomics Center [NCGC]
U.S. Environmental Protection Agency [EPA]
National Institutes of Environmental Health Sciences [NIEHS]
National Toxicology Program [NTP]
U.S. Food and Drug Administration [FDA]
Compound auto fluorescence often interferes with screening of the compound library against various biological targets and signaling pathways. Some of these compounds may have fluorophoric properties. Such properties may interfere with the assay outputs resulting in false positives and/or negatives. To decrease such complications and ensure the compound activities are relevant in terms of biological response, the Tox21 10K compound library was screened for auto fluorescence.
From the fluorophores used as reporter signals in our screening assays, the auto fluorescence equivalencies of compounds against three fluorophores have been evaluated: Triamterene, Fluorescein and Rose Bengal sodium for blue, green and red fluorescence, respectively. The fluorescence intensities were measured using Excitation/Emission wavelengths at 405/460nm, 485/535nm and 540/590nm for blue, green and red labels, respectively. This assay includes the red fluorescence data.
Tox21 Assay Protocol Summary:
2,000 HEK293 cells in 5 uL of culture medium containing 10% dialyzed FBS per well were dispensed into black wall/clear bottom 1536-well plates using a Multidrop Combi Dispenser (Thermo Scientific). The assay plates were incubated for 4-5 hr at 37C to allow cell attachment to the well bottom, followed by the transfer of 23 nL compound or DMSO vehicle by a pintool work station (Kalypsys, San Diego, CA). After the assay plates were incubated overnight at 37C and 5% CO2, fluorescence intensities in the assay plates were measured by an Envision (PerkinElmer, Shelton, CT) plate reader using three labels for measuring blue, green and red fluorescence at […] 460, 535 and 590nm respectively.
(In qHTS, concentration-response curves come from the screen itself.)
`CCCCCCCCCCCCCC[P+](CCCC)(CCCC)CCCC`: the compound was called inactive.

On to `CNCCC(Oc1ccc(C(F)(F)F)cc1)c1ccccc1` (stereo not given), for which the compound was called inactive. Consider `NCCCCCC(=O)O`, for which the fluorescence, % of fluorescent control was 0.0137% [at 18.6 µM] (inactive). In the case of `COc1cc(C(=S)N2CCOCC2)ccc1O`, the “fluorescence, % of fluorescent control” value was -0.0569% [at 46 µM] (inactive). As to `CCCCC(CC)COC(=O)CC(C(=O)OCC(CC)CCCC)S(=O)(=O)O` (stereo not given), the compound was called inactive. For `NC(=Nc1ccccc1)Nc1ccccc1`, the outcome was inactive.

Consider `CC(=O)OCC1=C(C(=O)O)N2C(=O)[C@@H](NC(=O)Cc3cccs3)[C@H]2SC1`, for which the “fluorescence, % of fluorescent control” value is 0.227% [at 46 µM] (inactive). As to `Cc1cc(C(C)(C)C)c(O)c(C(C)(C)C)c1`, the result was inactive. Still for that read-out and setting: the entry for `C=CC(=O)OCCCCCCOC(=O)C=C` is “inactive”. Regarding `Cc1occc(=O)c1OC(=O)C(C)C`, the “fluorescence, % of fluorescent control” value was -0.333% (inactive).

Take `CC[C@@H](N)CO`: the “fluorescence, % of fluorescent control” value is 0.0796% [at 95.7 µM] (inactive). With `CCC(CO)(CO)COCC(CC)(CO)CO`, the “fluorescence, % of fluorescent control” value was 0.442% (inactive). `CCCCCC(=O)O[C@]1(C(C)=O)CC[C@H]2[C@@H]3CCC4=CC(=O)CC[C@]4(C)[C@H]3CC[C@@]21C`: the compound was called inactive. In the case of `Oc1c(Cl)cc(Cl)cc1Sc1cc(Cl)cc(Cl)c1O`, the outcome was inactive. In the case of `BrC1CCC(Br)C(Br)CCC(Br)C(Br)CCC1Br` (stereo not given), the call was inactive. Still for that read-out and setting: with `CC(=O)OCCOCCOCCOC(C)=O` the entry was “inactive”; with `COc1ccc(COC(C)=O)cc1`, “inactive”; with `COC(=O)c1cccc(C(=O)OC)c1`, “inactive”. As to `O=C(Oc1ccccc1)c1ccccc1O`, the compound was classed as inactive. For `CCOc1ccccc1C(N)=O`, the outcome was inactive.

As for `CN1C(=O)c2ccc([N+](=O)[O-])cc2C1=O`, the “fluorescence, % of fluorescent control” value was -0.0602% (inactive). As to `CO[Si](OC)(OC)c1ccccc1`, the “fluorescence, % of fluorescent control” value is 0.0933% (inactive). As for `O=C1Nc2ccccc2C1(c1ccc(O)cc1)c1ccc(O)cc1`, the “fluorescence, % of fluorescent control” value is -0.471% (inactive). For the compound `CC1COc2c(N3CCN(C)CC3)c(F)cc3c(=O)c(C(=O)O)cn1c23` (stereo not given), the “fluorescence, % of fluorescent control” value is -0.139% [at 46 µM] (inactive). For `CCn1cc(C(=O)O)c(=O)c2cc(F)c(N3CCNC(C)C3)c(F)c21` (stereo not given), the call was inactive. With `COc1ccc(Cc2cnc(N)nc2N)cc1OC`, the “fluorescence, % of fluorescent control” value is -0.777% [at 46 µM] (inactive). In the case of `c1cc(C(c2ccc(OCC3CO3)cc2)C(c2ccc(OCC3CO3)cc2)c2ccc(OCC3CO3)cc2)ccc1OCC1CO1` (stereo not given), the outcome was inactive. `Cc1cccc(O)c1C`: the compound was called inactive. Consider `Nc1nc2ccccc2[nH]1`, for which the compound was classed as inactive. On to `NNCCc1ccccc1`, for which the result was inactive.

For the compound `C1COC(NC(C2CC2)C2CC2)=N1`, the “fluorescence, % of fluorescent control” value is 0.0249% [at 46 µM] (inactive). With `CC(COc1ccccc1)N(CCCl)Cc1ccccc1` (stereo not given), the outcome was inactive.

With `CCOc1ccc2c(c1)C(C)=CC(C)(C)N2`, the compound was called inactive. As to `NC(N)=Nc1nc(CSCC/C(N)=N/S(N)(=O)=O)cs1`, the call was inactive. Regarding `COC(c1ccccc1)(c1ccccc1)[C@H](Oc1nc(C)cc(C)n1)C(=O)O`, the “fluorescence, % of fluorescent control” value was -0.0149% [at 46 µM] (inactive). Turning to `c1cnc2cc3c(cc2n1)C1CNCC3C1`, the “fluorescence, % of fluorescent control” value was -0.0833% [at 95.7 µM] (inactive). `CC(C)(c1ccccc1)c1ccc(Nc2ccc(C(C)(C)c3ccccc3)cc2)cc1`: the compound was classed as inactive. As for `CCCCN(CCO)CCCC`, the “fluorescence, % of fluorescent control” value is 0.287% [at 95.7 µM] (inactive). `C=C(C)C1CC=C(C)C(OC(C)=O)C1` (stereo not given): the call was inactive.

In the case of `OCC(CO)N[C@H]1C[C@](O)(CO)[C@@H](O)[C@H](O)[C@H]1O`, the “fluorescence, % of fluorescent control” value is 0.0102% [at 46 µM] (inactive).
